# Screens as filed in PubChem BioAssay.
# APP 5UTR inh: inhibitors of APP translation via 5'UTR reporter, primary screen, APP 5'UTR luciferase, SH-SY5Y cells | SH-SY5Y APP 5'UTR-luciferase reporter, luminescence | actives 0.82% (n = 190,000) | inhibition, % at 2 µM | AID 1285, 2008;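 active means inhibition above a set limit, derived from the sample mean plus 3 SD, cut at about 45% in these data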
# Ba/F3 V617F tox: reduced viability of JAK2V617F-dependent Ba/F3 cells, primary screen, JAK2V617F inhibitor project, cell-based, Ba/F3 EpoR-JAK2V617F, luminescence | ATP luminescence | inhibition, % at 5.6 µM | actives 1.1% (n = 220,000) | AID 1446, 2008;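 active means inhibition above the campaign mean plus 3 SD over all tested compounds, cut at about 24% in these data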;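 further: cytokine-independent growth of Ba/F3 cells driven by EpoR plus mutant JAK2; 0% = DMSO-treated cells and 100% = JAK inhibitor I control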
# KLF5 inh: KLF5 expression inhibitors, primary screen, DLD-1 cells, luminescence. AID 1700, 2009. actives 0.23% (n = 290,000). DLD-1 KLF5 promoter-luciferase reporter. inhibition, % at 5 µM;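 active means inhibition above a per-plate limit of that plate's mean compound inhibition plus 3 SD, cut at about 60% in these data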;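 further: 0% = DMSO wells and 100% = LY294002 at 200 µM; higher means less KLF5 promoter-driven luciferase light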
# IEC-6 tox: cytotoxicity in IEC-6 intestinal epithelial cells, primary screen, cytotoxicity control for KLF5 inhibitor project, cell-based, luminescence; IEC-6 cytotoxicity, luminescence viability; inhibition, % at 5 µM; actives 0.78% (n = 290,000); in the data active means inhibition above about 22%;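 further: 0% = plate median of test compound wells and 100% = cytotoxic reference compound wells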
# BaF3 parental: parental Ba/F3 cell viability inhibition, counter-screen for JAK2V617F inhibitor project, murine pro-B, CellTiter-Glo luminescence; CellTiter-Glo ATP luminescence; actives 1.1% (n = 220,000); inhibition, % at 5.6 µM; AID 1486, 2009;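 active means inhibition above a per-campaign cutoff, the mean inhibition of all tested compounds plus 3 SD, cut at about 27% in these data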;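 further: 0% = DMSO wells and 100% = JAK Inhibitor I control wells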
# * = called active by the depositor; . = no result shown. Sampled rows, rich in hits. Any-hit rate of the full collection: about 1.9%.
SMILES,APP 5UTR inh,Ba/F3 V617F tox,KLF5 inh,IEC-6 tox,BaF3 parental
Cc1ccc(-c2ccc(S(=O)(=O)Nc3cccnc3)cc2)cc1,.,.,-19,-4,.
O=C1C(Cl)=C(NCCCO)C(=O)c2ccccc21,1,-3,-9,16,-2
COc1ccc(-c2c[n+](CC(=O)OC3CC(C)CCC3C(C)C)c3n2CCC3)cc1 (stereo not given),2,99*,22,13,82*
O=C1c2cccc3cc([N+](=O)[O-])cc(c23)C(=O)N1c1ccccc1O,12,14,-1,5,29*
Cc1cc(/C=N/NC(N)=S)c(C)n1-c1ccc(Br)cc1,-22,10,5,6,14
COC(=O)c1ccc(-n2c(C)cc(C(=O)CSc3cccc[n+]3[O-])c2C)cc1,-13,0,6,8,2
O=C(NC1CCC(=O)N(CCOc2ccccc2)CC1)OCc1ccccc1 (stereo not given),.,.,-11,1,.
CNc1ccc(S(=O)(=O)NC)cc1[N+](=O)[O-],2,0,-15,-1,7
C#CC[N+]1(CC#Cc2ccc(C)cc2)CCCCC1,1,69*,-29,-3,66*
CC(=O)N(Cc1ccco1)c1nc(C(=O)Nc2ccc(Cl)cc2)c(C)s1,-1,-1,7,-1,2
O=S(=O)(Nc1ccc(N2CCOCC2)cc1)c1ccc(F)cc1,10,2,-6,-6,90*
Cc1ccc2nc(-c3ccccc3)cc(C(=O)N3CCc4ccccc4C3)c2c1,47*,-3,-15,2,0
CCOc1ccc(NC(=O)CC)cc1,9,-2,-12,-2,5
CCOc1cc(C2C(C#N)=C(N)OC(C)=C2C(C)=O)c(Br)c(Br)c1OC(C)C (stereo not given),66*,0,15,4,5
COc1ccc(NC(=O)NCc2ccco2)c(OC)c1,-6,-3,-25,-2,0
CCOc1cccc(N2CCN(CCNC(=O)Nc3ccc(C)cc3)CC2)c1C,.,.,-16,1,.
O=C(/C=C/c1ccco1)Nc1cc(Cl)ccc1C(=O)O,-10,-1,-16,-8,4
CC(=O)Nc1ccc(C(=O)NNC(=O)C2C3CCCCC32)cc1 (stereo not given),.,.,-17,8,.
CN(C)c1ccc(/C=C/c2cc[n+](C)cc2)cc1,-18,94*,-71,6,71*
Cc1cc(C#Cc2c(-c3ccccc3)n(C)c3ccccc23)ccc1F,.,.,-8,-6,.
Cc1ccc2nc(N/C(=N/S(=O)(=O)c3ccc(F)cc3)c3ccccc3)sc2c1,-32,-3,-85,-1,5
NNC(=O)C(=O)NCCCN1CCOCC1,-3,-3,-21,2,2
Cc1ccc2nc(NC(=O)CCCC(=O)O)sc2c1,60*,2,9,-3,2
COc1cc(/C=N/NC(N)=S)ccc1OCc1ccc(C)cc1,-19,60*,-55,5,48*
Cc1cc(C)cc(NC(=O)Nc2ccc(-n3ccc(C(F)(F)F)n3)cc2)c1,.,4,-9,8,3
SMILES,APP 5UTR inh,Ba/F3 V617F tox,KLF5 inh,IEC-6 tox,BaF3 parental
CC(C)(C)c1ccc(NC(=O)C2CCCN(c3cnccn3)C2)cc1 (stereo not given),.,.,-13,11,.
CCc1nnc(N/N=C/c2c(C)[nH]c3ccccc23)n1N,-17,19,21,102*,13
CCc1ccc(NC(=O)CCNS(=O)(=O)c2cccc3nsnc23)cc1,-5,5,-14,2,61*
Nc1c(-c2ccccc2Cl)cnn1-c1cccc([N+](=O)[O-])c1,-32,1,-16,2,46*
Cc1ccc([N+](=O)[O-])cc1NC(=O)Nc1cccc(F)c1,.,40*,-36,11,37*
CN=c1scc(-c2ccco2)n1/N=C/c1ccc(O)c(O)c1,-9,100*,-21,17,54*
NCCNC(=O)Cn1c(=O)c2c3c(sc2n(Cc2ccccc2)c1=O)CCCC3,.,.,-10,-5,.
CCOC(=O)c1c(CNc2ccncc2)n(C)c2cc(Br)c(O)cc12,24,38*,-16,-4,41*
COc1ccc(-c2coc3cc4oc(=O)cc(-c5ccccc5)c4cc23)cc1F,90*,1,-10,7,5
